From PubChem BioAssay (NCATS)
“And” between values parts separate entries of the source, which are not always exact repeats. Identical values can stand only once. Results filed as inconclusive are left out. The source made the active and inactive calls. Calls follow the shape of the dose curve; as a rule, active = well fitted inhibition curve with a large enough effect; inconclusive = small, poorly fitted or top-dose-only effect; inactive = flat fitted curve, though single readings scatter. Where a SMILES comes first, the peptide text is derived from it. [ ]: non-standard residue; d: D form. pGlu = O=C1CC[C@@H](C(=O)O)N1; Thz = O=C(O)[C@@H]1CSCN1

Legend:
Experiment in all cases: qHTS profiling for inhibitors of Plasmodium falciparum proliferation (AID 504749); also: nearly all actives have a fitted effect of over 60% in size
Settings in all cases: P. falciparum in erythrocytes, SYBR Green DNA, 72 h; series mostly up to 28.7 µM
CP262 = system: CP262
Outline: (§1)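 In a 72 h erythrocytic culture (37 C, humidified, 5% CO2) at 2.5% hematocrit and 0.3% starting parasitemia, compounds were tested; SYBR Green I in detergent lysis buffer stained parasite DNA overnight.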

CP265 = system: CP265
Outline: as §1

CP266 = system: CP266
Outline: as §1

CP268 = system: CP268
Outline: as §1

CP269 = system: CP269
Outline: as §1

CP286 = system: CP286
Outline: as §1

CP291 = system: CP291
Outline: as §1

CP297 = system: CP297
Outline: as §1

CP305 = system: CP305
Outline: as §1

CP315 = system: CP315
Outline: as §1

CP325 = system: CP325
Outline: as §1

CP329 = system: CP329
Outline: as §1

CP335 = system: CP335
Outline: as §1

DFO2036 = system: DFO2036
Outline: as §1

DIV14 = system: DIV14
Outline: as §1

DIV17 = system: DIV17
Outline: as §1

DIV30 = system: DIV30
Outline: as §1

Dd2 = system: Dd2
Outline: as §1

ECU = system: ECU
Outline: as §1

FAB9 = system: FAB9
Outline: as §1

Measured: Potency
Potency is read from the fitted curve at half-maximal effect.

Cc1ccccc1CNc1ncnc2c1ncn2C1OC(CO)C(O)C1O (centres undefined)
inactive: all assays above

CN1[C@@H]2CC[C@H]1CC(OC(=O)C(CO)c1ccccc1)C2 (some centres undefined)
not listed: DIV30
inactive: all other assays above

C#C[C@]1(O)CC[C@H]2[C@@H]3CCc4cc(O)ccc4[C@H]3CC[C@@]21C
inactive: all assays above

Cc1c(Nc2ncccc2C(=O)O)cccc1C(F)(F)F
inactive: all assays above

CC1(C)C[C@@H]1C(=O)N/C(=C\CCCCSC[C@H](N)C(=O)O)C(=O)O
inactive: all assays above

CCOC(=O)c1ccccc1O
inactive: all assays above

CC1OC1P(=O)(O)O (centres undefined)
inactive: all assays above

CCC1C(=O)OCC1Cc1cncn1C (centres undefined)
inactive: all assays above

Cc1ccc(C(=O)c2ccc(CC(=O)O)n2C)cc1
inactive: all assays above

CC(C(=O)O)c1ccc2c(c1)[nH]c1ccc(Cl)cc12 (centres undefined)
inactive: all assays above

C=CC(N)CCC(=O)O (centres undefined)
inactive: all assays above

COc1ccc(/C=C/C(=O)Nc2ccccc2C(=O)O)cc1OC
not listed: DIV30
inactive: all other assays above

C=C(Nc1ccc(OCC)cc1)Nc1ccc(OCC)cc1
inactive: all assays above

COc1ccc(-c2cc(=S)ss2)cc1
active: ECU 12.6 µM
not listed: DIV30
inactive: all other assays above

CCCCCCOc1ccccc1C(N)=O
inactive: all assays above

CCCCCCCCCCCCCCCCCC(=O)O
inactive: all assays above

[O-][n+]1ccccc1SSc1cccc[n+]1[O-]
active: CP262 1.07 µM | CP265 1.26 µM | CP266 1.51 µM | CP268 0.849 µM | CP269 1.07 µM | CP286 0.891 µM | CP291 1.2 µM | CP297 1.35 µM | CP305 0.953 µM | CP315 1.69 µM | CP325 0.953 µM | CP329 1.35 µM | CP335 0.601 µM | DFO2036 0.891 µM | DIV14 0.757 µM | DIV17 0.536 µM | DIV30 1.2 µM | Dd2 0.891 µM | ECU 1.12 µM | FAB9 1.58 µM

O=C(/C=C/c1ccccc1)NCCO
inactive: all assays above

Nc1ccc(C(=O)O)c(O)c1
inactive: all assays above

C=CCCCCCCCCC(=O)O
inactive: all assays above

O=C(O)/C=C/C(O)c1ccc(Cl)cc1 (centres undefined)
inactive: all assays above

O=C(Nc1ccc(C(=O)O)c(O)c1)c1ccccc1
not listed: DIV17
inactive: all other assays above

O=C(OCc1ccccc1)c1ccccc1
not listed: DIV17
inactive: all other assays above

Cc1ccc(O)c(-n2nc3ccccc3n2)c1
inactive: all assays above

CCCSc1ccc2nc(NC(=O)OC)[nH]c2c1
not listed: DIV30
inactive: all other assays above

O=C(O)[C@H](O)[C@@H](O)[C@H](O)[C@H](O)CO
inactive: all assays above

O=C1CC[C@@H](C(=O)N2CSC[C@H]2C(=O)O)N1 ([pGlu]-[Thz]-OH)
inactive: all assays above

C=CCN1C(=O)C(CC(C)C)NC1=S (centres undefined)
inactive: all assays above

O=C(O)[C@H](CC(=O)N1C[C@H]2CCCC[C@H]2C1)Cc1ccccc1
inactive: all assays above

CCCCCCCCCCCCCCCC(=O)OC(C)C
not listed: FAB9
inactive: all other assays above

COc1cc2c3cc1Oc1cc(ccc1O)C[C@@H]1c4c(cc(OC)c(O)c4Oc4ccc(cc4)C[C@@H]3N(C)CC2)CC[N+]1(C)C
inactive: all assays above

O=C(O)COc1ccc(C(=O)c2cccs2)c(Cl)c1Cl
inactive: all assays above

CC1(C)S[C@@H]2[C@H](NC(=O)[C@H](NC(=O)N3CCN(S(C)(=O)=O)C3=O)c3ccccc3)C(=O)N2[C@H]1C(=O)O
inactive: all assays above

CCCOC(=O)c1ccc(O)cc1
inactive: all assays above

COc1cc(/C=C/C(=O)N2CCN(CC(=O)N3CCCC3)CC2)cc(OC)c1OC
not listed: DIV14 | DIV17 | DIV30 | ECU
inactive: all other assays above

CN1[C@@H]2CC[C@H]1CC(OC(c1ccccc1)c1ccccc1)C2 (some centres undefined)
active: CP286 11.2 µM | DFO2036 12.6 µM | DIV14 2.39 µM and 1.9 µM | DIV17 5.36 µM and 4.26 µM | Dd2 6.31 µM
inactive: CP266 | CP297 | CP315 | CP325 | CP329 | FAB9

CCOc1ccc2nc(S(N)(=O)=O)sc2c1
not listed: CP291
inactive: all other assays above

O=C(O)c1ccccc1Nc1cccc(C(F)(F)F)c1
not listed: DIV14
inactive: all other assays above

NC(=O)C(c1ccccc1)(c1ccccc1)[C@@H]1CCN(CCc2ccc3c(c2)CCO3)C1
active: DIV14 7.57 µM | DIV17 10.7 µM | Dd2 5.01 µM
inactive: CP266 | CP269 | CP315 | CP325 | FAB9

c1ccc2sc(SN3CCOCC3)nc2c1
not listed: DIV14 | DIV17 | Dd2 | ECU
inactive: all other assays above

C[S+](CC[C@H](N)C(=O)O)C[C@H]1O[C@@H](n2cnc3c(N)ncnc32)[C@H](O)[C@@H]1O (some centres undefined)
not listed: CP265 | CP266 | DFO2036 | ECU
inactive: all other assays above

CCCCCCCCCCCC(=O)[O][Sn]([CH2]CCC)([CH2]CCC)[O]C(=O)CCCCCCCCCCC
not listed: CP286
inactive: all other assays above

Oc1c(Br)cc(Br)c2cccnc12
not listed: CP262
inactive: all other assays above

Nc1ccc(O)c(C(=O)O)c1
not listed: CP266
inactive: all other assays above

CC1(C)[C@@H](O)CC[C@]2(C)[C@H]3C(=O)C=C4[C@@H]5C[C@@](C)(C(=O)O)CC[C@]5(C)CC[C@@]4(C)[C@]3(C)CC[C@@H]12
not listed: CP266
inactive: all other assays above

COc1cc(/C=C/C(=O)CC(=O)/C=C/c2ccc(O)c(OC)c2)ccc1O
active: CP297 13.5 µM | DIV14 16.9 µM | DIV17 13.5 µM | DIV30 13.5 µM | Dd2 12.6 µM | ECU 1 µM
inactive: FAB9

CN1CCN(c2cc3c(nn2)Oc2ccccc2N3C)CC1
not listed: CP266
inactive: all other assays above

COC(=O)C1=C(C)NC(C)=C(C(=O)OCC(C)C)C1c1ccccc1[N+](=O)[O-] (centres undefined)
active: CP286 8.91 µM | CP291 12 µM | CP297 16.9 µM | CP325 12 µM | DIV14 10.7 µM | DIV30 16.9 µM | ECU 10 µM

N=c1ccn2c(n1)O[C@H]1[C@H](O)[C@@H](CO)O[C@H]12
not listed: CP297
inactive: all other assays above

Clc1ccccc1-c1nc(-c2ccncc2)no1
active: DIV17 15.1 µM
not listed: DIV14 | ECU
inactive: all other assays above

Cc1cc(O)c2ccccc2c1O
not listed: CP335 | DIV14 | DIV17 | Dd2
inactive: all other assays above

c1ccc2sc(SSc3nc4ccccc4s3)nc2c1
not listed: CP266
inactive: all other assays above

O=C(O)Cc1ccc(-c2ccccc2)cc1
not listed: CP335
inactive: all other assays above

CC(N)C(=O)OC(C)(C)Cc1ccc(Cl)cc1 (centres undefined)
inactive: CP262 | CP266 | CP315 | FAB9
active: CP297 9.53 µM | DIV14 9.53 µM | DIV17 8.49 µM | Dd2 7.94 µM

CN(C)c1ccc(C(=C2C=CC(=[N+](C)C)C=C2)c2ccccc2)cc1
active: CP265 11.2 µM | CP266 12 µM | CP269 10.7 µM | CP286 2 µM | CP325 12 µM | CP335 4.78 µM | DIV17 6.01 µM | Dd2 11.2 µM
inactive: CP262 | FAB9

O=c1[nH]c2ccccc2n1CCCN1CCN(C(c2ccccc2)c2ccccc2)CC1
active: DIV14 13.5 µM | DIV17 13.5 µM | Dd2 11.2 µM
inactive: CP262 | CP315 | FAB9

O=C(O)c1cc(O)c(O)c(O)c1
not listed: CP262 | CP335 | DIV14 | DIV17 | Dd2 | FAB9
inactive: all other assays above

CCCCC[C@H](O)/C=C/[C@@H]1[C@@H](C/C=C\CCCC(=O)O)[C@@H](O)C[C@H]1O
not listed: CP335
inactive: all other assays above

Cc1[nH]cnc1CN1CCc2c(c3ccccc3n2C)C1=O
not listed: DIV14
inactive: all other assays above
